Measured values from PubChem BioAssay AID1159580 (chemical genetic matrix, 2015).
Among all 5,500 compounds or so, about 2,000 (36%) were called active. Not shown: some 18% with an inconclusive outcome. No stated cut-off is given here; in the data, active means normalized growth mostly below about 0.91 (no sharp cut-off); inconclusive means no clear call, values can overlap the other calls; inactive means mostly above about 0.92. Some of the results follow.

Assay: chemical genetic growth profiling, strain panel (AID 1159580);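 further: tested at 20 µM; growth read once vehicle control cultures reached saturation at 30 °C; 1 = growth at the plate median or of vehicle wells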
Conditions: growth OD

Measured: normalized growth

CCC(=O)OC1[C@@H]2CC3=C4CC(=O)O[C@@H](c5ccoc5)[C@]4(C)CCC3[C@@](C)(C2=O)[C@@H](CC(=O)OC)C1(C)C (stereo partly specified)
inactive: S. cerevisiae deletion strains, locus YJR066W, strain TOR1, stronger effect = lower value 0.936 | S. cerevisiae deletion strains, locus YKL009W, strain mrt4, stronger effect = lower value 1 | S. cerevisiae deletion strains, locus YKL068W, stronger effect = lower value 1.01 | S. cerevisiae deletion strains, locus YKL085W, strain MDH1 (second series), stronger effect = lower value 1 | S. cerevisiae deletion strains, locus YKL085W, strain MDH1, stronger effect = lower value 1 | S. cerevisiae deletion strains, locus YKL160W, strain elf1, stronger effect = lower value 1.01 | S. cerevisiae deletion strains, locus YKL190W, strain CNB1, stronger effect = lower value 0.999 | S. cerevisiae deletion strains, locus YKR001C, strain vps1, stronger effect = lower value 1.02 | S. cerevisiae deletion strains, locus YKR026C, strain gcn3, stronger effect = lower value 0.991 | S. cerevisiae deletion strains, locus YKR091W, strain srl3, stronger effect = lower value 0.984 | S. cerevisiae deletion strains, locus YLL001W, strain dnm1, stronger effect = lower value 1 | S. cerevisiae deletion strains, locus YLL026W, stronger effect = lower value 0.988 | S. cerevisiae deletion strains, locus YLL041C, strain sdh2, stronger effect = lower value 0.992 | S. cerevisiae deletion strains, locus YLR027C, strain aat2, stronger effect = lower value 0.992 | S. cerevisiae deletion strains, locus YLR039C, strain RIC1, stronger effect = lower value 0.884 | S. cerevisiae deletion strains, locus YLR058C, strain SHM2, stronger effect = lower value 1 | S. cerevisiae deletion strains, locus YLR102C, strain apc9, stronger effect = lower value 1.02 | S. cerevisiae deletion strains, locus YLR113W, strain HOG1, stronger effect = lower value 1.01 | S. cerevisiae deletion strains, locus YLR221C, strain rsa3, stronger effect = lower value 0.985 | S. cerevisiae deletion strains, locus YLR258W, strain gsy2, stronger effect = lower value 1.01 | S. cerevisiae deletion strains, locus YLR262C, strain YPT6 (second series), stronger effect = lower value 0.908 | S. cerevisiae deletion strains, locus YLR262C, strain YPT6, stronger effect = lower value 0.782 | S. cerevisiae deletion strains, locus YLR268W, strain sec22, stronger effect = lower value 0.997 | S. cerevisiae deletion strains, locus YLR320W, strain mms22, stronger effect = lower value 0.976 | S. cerevisiae deletion strains, locus YLR342W, strain FKS1, stronger effect = lower value 0.981 | S. cerevisiae deletion strains, locus YLR357W, strain rsc2, stronger effect = lower value 1.03 | S. cerevisiae deletion strains, locus YLR370C, strain arc18, stronger effect = lower value 0.983 | S. cerevisiae deletion strains, locus YLR371W, strain rom2, stronger effect = lower value 1.01 | S. cerevisiae deletion strains, locus YLR384C, strain iki3, stronger effect = lower value 1 | S. cerevisiae deletion strains, locus YLR418C, strain cdc73, stronger effect = lower value 1.03 | S. cerevisiae deletion strains, locus YML016C, strain PPZ1, stronger effect = lower value 1 | S. cerevisiae deletion strains, locus YML032C, strain rad52, stronger effect = lower value 1.02 | S. cerevisiae deletion strains, locus YML120C, strain ndi1, stronger effect = lower value 0.999 | S. cerevisiae deletion strains, locus YML124C, strain tub3, stronger effect = lower value 1.01 | S. cerevisiae deletion strains, locus YMR058W, strain fet3, stronger effect = lower value 0.994 | S. cerevisiae deletion strains, locus YMR078C, strain ctf18, stronger effect = lower value 1.02 | S. cerevisiae deletion strains, locus YMR125W, strain sto1, stronger effect = lower value 0.996 | S. cerevisiae deletion strains, locus YMR129W, stronger effect = lower value 0.998 | S. cerevisiae deletion strains, locus YMR205C, strain PFK2, stronger effect = lower value 0.995 | S. cerevisiae deletion strains, locus YMR223W, strain ubp8, stronger effect = lower value 1.01 | S. cerevisiae deletion strains, locus YMR231W, strain pep5, stronger effect = lower value 0.955 | S. cerevisiae deletion strains, locus YMR307W, strain GAS1, stronger effect = lower value 0.842 | S. cerevisiae deletion strains, locus YNL067W, strain RPL9B, stronger effect = lower value 1.01 | S. cerevisiae deletion strains, locus YNL071W, strain lat1, stronger effect = lower value 0.993 | S. cerevisiae deletion strains, locus YNL153C, strain GIM3, stronger effect = lower value 1.02 | S. cerevisiae deletion strains, locus YNL183C, strain NPR1, stronger effect = lower value 0.946 | S. cerevisiae deletion strains, locus YNL209W, strain ssb2, stronger effect = lower value 1 | S. cerevisiae deletion strains, locus YNL233W, strain BNI4, stronger effect = lower value 0.954 | S. cerevisiae deletion strains, locus YNL248C, strain rpa49, stronger effect = lower value 0.992 | S. cerevisiae deletion strains, locus YNL250W, strain rad50, stronger effect = lower value 1.01 | S. cerevisiae deletion strains, locus YNL271C, strain bni1, stronger effect = lower value 1.01 | S. cerevisiae deletion strains, locus YNL298W, strain CLA4, stronger effect = lower value 1.03 | S. cerevisiae deletion strains, locus YNL307C, strain MCK1, stronger effect = lower value 1.01 | S. cerevisiae deletion strains, locus YNL322C, strain KRE1 (second series), stronger effect = lower value 0.996 | S. cerevisiae deletion strains, locus YNL322C, strain KRE1, stronger effect = lower value 0.992 | S. cerevisiae deletion strains, locus YNR049C, strain mso1, stronger effect = lower value 0.989 | S. cerevisiae deletion strains, locus YNR052C, strain pop2, stronger effect = lower value 1.03 | S. cerevisiae deletion strains, locus YOL012C, strain htz1 1.24 | S. cerevisiae deletion strains, locus YOL147C, strain pex11, stronger effect = lower value 1.02 | S. cerevisiae deletion strains, locus YOR001W, strain rrp6, stronger effect = lower value 0.994 | S. cerevisiae deletion strains, locus YOR061W, strain CKA2, stronger effect = lower value 0.996 | S. cerevisiae deletion strains, locus YOR069W, strain VPS5, stronger effect = lower value 1 | S. cerevisiae deletion strains, locus YOR070C, strain gyp1, stronger effect = lower value 0.988 | S. cerevisiae deletion strains, locus YOR080W, strain dia2, stronger effect = lower value 0.981 | S. cerevisiae deletion strains, locus YOR083W, strain WHI5, stronger effect = lower value 1.02 | S. cerevisiae deletion strains, locus YOR106W, strain vam3, stronger effect = lower value 1.03 | S. cerevisiae deletion strains, locus YOR136W, strain idh2, stronger effect = lower value 1.02 | S. cerevisiae deletion strains, locus YOR144C, strain elg1, stronger effect = lower value 1.01 | S. cerevisiae deletion strains, locus YOR184W, strain ser1, stronger effect = lower value 0.989 | S. cerevisiae deletion strains, locus YOR231W, strain MKK1, stronger effect = lower value 1.01 | S. cerevisiae deletion strains, locus YOR265W, strain rbl2, stronger effect = lower value 0.994 | S. cerevisiae deletion strains, locus YOR270C, strain vph1, stronger effect = lower value 0.858 | S. cerevisiae deletion strains, locus YOR290C, strain snf2, stronger effect = lower value 0.996 | S. cerevisiae deletion strains, locus YOR316C, strain cot1, stronger effect = lower value 1.01 | S. cerevisiae deletion strains, locus YPL051W, strain arl3, stronger effect = lower value 0.982 | S. cerevisiae deletion strains, locus YPL055C, strain LGE1, stronger effect = lower value 1.01 | S. cerevisiae deletion strains, locus YPL078C, strain atp4, stronger effect = lower value 1.02 | S. cerevisiae deletion strains, locus YPL106C, strain sse1, stronger effect = lower value 1.04 | S. cerevisiae deletion strains, locus YPL240C, strain hsp82, stronger effect = lower value 0.99 | S. cerevisiae deletion strains, locus YPL256C, strain CLN2, stronger effect = lower value 0.983 | S. cerevisiae deletion strains, locus YPR119W, strain clb2, stronger effect = lower value 1.01 | S. cerevisiae deletion strains, locus YPR141C, strain kar3, stronger effect = lower value 1.01 | S. cerevisiae deletion strains, locus YPR163C, strain tif3, stronger effect = lower value 1.01 | S. cerevisiae deletion strains, locus YPR167C, strain met16, stronger effect = lower value 0.998 | S. cerevisiae deletion strains, strain wtn01, stronger effect = lower value 1.07 | S. cerevisiae strains, strain wild type, stronger effect = lower value 0.976
